Test results from the supplement of paper PMC6124720.

System: Pseudogymnoascus destructans 20631-21
Experiment: growth activity index (DuctApe, 0 = no growth, 9 = maximal growth) (index 0-9); higher = more fungal growth (less inhibition), active = 0 or less; extreme values may be limits of the assay
Conditions: temperature: 13 °C, YPD
[1] = concentration level (1-4, increasing; Biolog proprietary): 1
[2] = concentration level (1-4, increasing; Biolog proprietary): 2
[3] = concentration level (1-4, increasing; Biolog proprietary): 3
[4] = concentration level (1-4, increasing; Biolog proprietary): 4

Measured: growth activity index
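Further: biolog Phenotype Microarray plates PM21–25, OD595 followed daily over 11 days, growth curves converted to index, mean of two independent experiments.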

N.N.O=S(=O)(O)O [Ammonium Sulfate] (Biolog plate: PM23)
inactive: [1] 4.33 | [2] 5.33 | [3] 4 | [4] 2.67

NNC(=O)c1ccncc1 [Isoniazid] (Biolog plate: PM24)
inactive: [1] 5 | [2] 5 | [3] 4 | [4] 0.333

[Cl][Pd][Cl] [Palladium(II) Chloride] (Biolog plate: PM25)
inactive: [1] 4.33 | [2] 4 | [3] 4.67 | [4] 5

CN(C)CCCN1c2ccccc2Sc2ccc(Cl)cc21 [Chlorpromazine] (Biolog plate: PM23)
inactive: [1] 5 | [4] 2
active: [2] 0 | [3] 0

Cc1cc(N)c2ccccc2[n+]1CCCCCCCCCC[n+]1c(C)cc(N)c2ccccc21 [Dequalinium chloride] (Biolog plate: PM23)
inactive: [1] 4 | [2] 4.67 | [3] 2 | [4] 1

NC(N)=NCCC[C@H](N)C(=O)NO [L-Arginine hydroxamate] (Biolog plate: PM22)
inactive: [1] 5.67 | [2] 5 | [3] 3.33 | [4] 0.667

COc1cc(/C=C/C(=O)O)ccc1O [Ferulic acid] (Biolog plate: PM25)
active: [2] 0 | [3] 0
inactive: [1] 1 | [4] 1

O=c1cn[nH]c(=O)[nH]1 [6-Azauracil] (Biolog plate: PM24)
inactive: [1] 4.67 | [2] 4 | [3] 4.67 | [4] 2.67

CN(C)CCC=C1c2ccccc2CCc2ccccc21 [Amitriptyline] (Biolog plate: PM25)
active: [1] 0 | [2] 0
inactive: [3] 2.67 | [4] 6.33

O=C(O)CN(CCOCCOCCN(CC(=O)O)CC(=O)O)CC(=O)O (Biolog plate: PM24)
inactive: [1] 4.33 | [2] 4.33 | [3] 4 | [4] 4

N[C@@H]1CONC1=O [D-Cycloserine] (Biolog plate: PM21)
active: [4] 0
inactive: [1] 4 | [2] 5 | [3] 4.25

OB(O)O [Boric acid] (Biolog plate: PM22)
inactive: [1] 5.33 | [2] 0.333
active: [3] 0 | [4] 0

NC[C@@H]1O[C@H](O[C@H]2[C@@H](O)[C@H](O[C@@H]3[C@@H](O)[C@H](N)C[C@H](N)[C@H]3O[C@H]3O[C@H](CO)[C@@H](O)[C@H](O)[C@H]3N)O[C@@H]2CO)[C@H](N)[C@@H](O)[C@@H]1O [Paromomycin] (Biolog plate: PM22)
active: [4] 0
inactive: [1] 1 | [2] 1 | [3] 0.667

NC[C@@H]1O[C@H](O[C@H]2[C@@H](O)[C@H](O[C@@H]3[C@@H](O)[C@H](N)C[C@H](N)[C@H]3O[C@H]3O[C@H](CN)[C@@H](O)[C@H](O)[C@H]3N)O[C@@H]2CO)[C@H](N)[C@@H](O)[C@@H]1O [Neomycin] (Biolog plate: PM21)
inactive: [1] 5.25 | [2] 5 | [3] 2.5 | [4] 1.25

Cn1c(=O)c2c(ncn2C)n(C)c1=O [Caffeine] (Biolog plate: PM22)
inactive: [1] 5 | [2] 4
active: [3] 0 | [4] 0

[Na+].[O]=[V](=[O])[O-] [Sodium metavanadate] (Biolog plate: PM22)
inactive: [1] 5 | [2] 4.33 | [3] 5 | [4] 3.67

CCCCCCCCCCCC[N+](C)(C)C [Dodecyltrimethyl ammonium bromide] (Biolog plate: PM21)
active: [2] 0 | [3] 0
inactive: [1] 4.25 | [4] 1

O=C([O-])c1ccccc1.[Na+] [Sodium Benzoate] (Biolog plate: PM24)
inactive: [1] 4 | [2] 5 | [3] 4.67 | [4] 4.67

O=C(O)/C=C/C(=O)O [Fumaric acid] (Biolog plate: PM25)
inactive: [1] 4.33 | [2] 4 | [3] 4 | [4] 4

O=C(O)C(O)C(O)C(=O)O (stereo not given) [Tartaric acid] (Biolog plate: PM25)
inactive: [1] 3.33 | [2] 2 | [3] 4.33 | [4] 1.33

N=C(N)c1ccccc1 [Benzamidine] (Biolog plate: PM22)
active: [2] 0 | [3] 0 | [4] 0
inactive: [1] 4

CN(C)C(=O)/N=N/C(=O)N(C)C [Diamide] (Biolog plate: PM21)
inactive: [1] 5.75 | [2] 5
active: [3] 0 | [4] 0

O=C(O)CCC(=O)O [Succinic acid] (Biolog plate: PM25)
inactive: [1] 3.33 | [2] 3.33 | [3] 3.67 | [4] 3

O=C(O)CN(CC(=O)O)c1ccccc1OCCOc1ccccc1N(CC(=O)O)CC(=O)O (Biolog plate: PM22)
inactive: [1] 4.67 | [2] 1.67 | [3] 1.33 | [4] 0.667

O=C([O-])CC(O)(CC(=O)[O-])C(=O)[O-].[Na+].[Na+].[Na+] [Citric acid Trisodium Salt] (Biolog plate: PM25)
inactive: [1] 4 | [2] 4.67 | [3] 4 | [4] 5.67

c1ccc(-c2ccccn2)nc1 [2,2`-Dipyridyl] (Biolog plate: PM21)
inactive: [1] 5 | [2] 5 | [3] 5.25 | [4] 5.25

[F-].[Na+] [Sodium Fluoride] (Biolog plate: PM24)
inactive: [1] 4.33 | [2] 4.67 | [3] 5.33 | [4] 4.67

[Cl][Mn][Cl] [Manganese chloride] (Biolog plate: PM21)
inactive: [1] 4 | [2] 5.25 | [3] 4.5 | [4] 4.5

N[C@H](CO)C(=O)O [D-Serine] (Biolog plate: PM22)
inactive: [1] 5 | [2] 4.67 | [3] 4 | [4] 4

CCCCCCCCCCCCCCCCOP(=O)([O-])OCC[N+](C)(C)C [Miltefosine] (Biolog plate: PM22)
inactive: [1] 5 | [2] 3
active: [3] 0 | [4] 0

NC(=O)NO [Hydroxyurea] (Biolog plate: PM25)
active: [3] 0 | [4] 0
inactive: [1] 1 | [2] 0.333

O=[Si](O)O [Sodium metasilicate] (Biolog plate: PM24)
inactive: [1] 4.33 | [2] 2.67 | [3] 2.67 | [4] 3.33

[I-].[K+] [Potassium iodide] (Biolog plate: PM22)
active: [1] 0 | [2] 0 | [3] 0 | [4] 0

CC(C)Cc1ccc(C(C)C(=O)O)cc1 (stereo not given) [Ibuprofen] (Biolog plate: PM25)
inactive: [1] 4.33 | [2] 4.67 | [3] 4 | [4] 5

[Cl-].[Cl-].[Zn+2] [Zinc chloride] (Biolog plate: PM21)
inactive: [1] 5.75 | [2] 6.75 | [3] 7 | [4] 6.25

NC(N)=O [Urea hydrogen peroxide] (Biolog plate: PM22)
inactive: [1] 4.67 | [2] 4 | [3] 4.67 | [4] 4.33

O=C([O-])c1ccccc1O.[Na+] [Sodium Salicylate] (Biolog plate: PM25)
inactive: [1] 4.67 | [2] 3.33 | [3] 4 | [4] 4

COc1ccc2cc3[n+](cc2c1OC)CCc1cc2c(cc1-3)OCO2 [Berberine Chloride] (Biolog plate: PM24)
inactive: [1] 4 | [2] 4.67 | [3] 0.333 | [4] 0.667

C[C@@H]1[C@H](O)[C@@H](C)/C=C/C=C/C=C/C=C/C=C/C=C/C=C/[C@H](O[C@@H]2O[C@H](C)[C@@H](O)[C@H](N)[C@@H]2O)C[C@@H]2O[C@](O)(C[C@@H](O)C[C@@H](O)[C@H](O)CC[C@@H](O)C[C@@H](O)CC(=O)O[C@H]1C)C[C@H](O)[C@H]2C(=O)O [Amphotericin B] (Biolog plate: PM24)
inactive: [2] 1.33
active: [1] 0 | [3] 0 | [4] 0

NCCSCC(N)C(=O)O (stereo not given) [Thialysine] (Biolog plate: PM24)
inactive: [1] 4 | [2] 4 | [3] 4.67 | [4] 5
